RMI FANCM FP: RMI-FANCM interaction inhibition. Fluorescence polarization, RMI core complex with F-MM2 peptide; hits give low values. FP signal (polarization) at 33 µM. 70,000 compounds, 0.58% hits; in the data active = FP signal below about 40
* marks the source's active call; other numbers are inactive results; ! = a repeat was not active. This is one part of a sample in which hits are shown more often than they occur.

SMILES | RMI FANCM FP
O=C(Cc1ccc2c(c1)OCO2)N1CCCCC1 | 53
NC(=O)c1ccc[n+](CC(=O)c2ccc3c(c2)Cc2ccccc2-3)c1 | 71
CCCN1CCCc2cc(CCNC(=O)CC(C)(C)C)ccc21 | 77
O=C(CCS(=O)(=O)c1ccc(Cl)cc1)Nc1nnc(-c2ccncc2)o1 | 66
Cc1cc(S(=O)(=O)Nc2ccccc2C(=O)NCC2CC2)c(C)cc1Cl | 55
N#Cc1c(N)sc(=S)c2c1CCCC2 | 7*
O=C(Nc1nc(-c2ccc(Br)s2)cs1)c1ccc2ncsc2c1 | 26*
CCOC(=O)C(CC)n1cnc2c(cnn2-c2ccccc2)c1=O (configuration not stated) | 60
CCOC(=O)c1sc(NC(=O)Nc2ccc([N+](=O)[O-])cc2)c(SC#N)c1C | 63
COc1ccc(NC2=CC(=O)C=CC2=O)cc1 | 30*
NS(=O)(=O)c1ccc(CCNC(=O)Cc2csc(NC(=O)c3ccco3)n2)cc1 | 56
O=C(CCS(=O)(=O)Cc1ccccc1)Nc1nc2c(F)cc(F)cc2s1 | 83
COc1cc(C(=O)O/N=C\c2ccccc2OC(F)(F)F)cc(OC)c1OC | 50
COC(=O)c1sc2ccccc2c1NC(=O)c1ccc(Br)s1 | 85
O=C(Nc1nc(-c2cc3ccccc3o2)cs1)C1COc2ccccc2O1 (configuration not stated) | 66
CCc1cc(Cl)c(OC)c(C(=O)NC[C@@H]2CCCN2CC)c1O | 45
COc1ccc(-c2cc(-c3ccc(OC)cc3)c3c(N)c(C(=O)c4ccc(Cl)cc4)sc3n2)cc1 | 500
O=C(Cc1csc(Nc2ccc(OC(F)(F)F)cc2)n1)NCc1ccccn1 | -3*
COc1ccc(CCC(=O)NCC2CCN(C(C)C)CC2)cc1 | 73
N#CCCSc1ccccc1NC(=O)/C=C/C(=O)O | 64
Cc1cc(NC(=O)C(=O)c2c[nH]c3ccccc23)n(-c2nc3c(c(=O)[nH]2)CCC3)n1 | 47
O=C(CN1CCN(Cc2nc(-c3ccco3)cs2)CC1)N1CCOCC1 | 42
CC(=O)Nc1cccc(C2=CC(c3cccc(Br)c3)n3ncnc3N2)c1 (configuration not stated) | 5*
Cc1c(C)c2c(c(C)c1O)CCC(C)(C(=O)O)O2 (configuration not stated) | 1*
COC(=O)c1ccc2nc(NC(=O)c3cc(-c4cccs4)nc4ccccc34)sc2c1 | 85
SMILES | RMI FANCM FP
Cc1ccc(C)c(OCCCC(C)(C)C(=O)O)c1 | 12*!
O=C(O)c1cccc2cccc(-c3cccc4cccc(C(=O)O)c34)c12 | 53
COc1cccc2sc(Nc3nc4c(F)cc(F)cc4s3)nc12 | 28*
Cc1onc(-c2ccccc2)c1C(=O)NNC(=O)C1CC1 | 61
COc1ccccc1NC(=O)N1CCn2cccc2C1c1ccc(Br)cc1 (configuration not stated) | 56
O=C(Nc1cccc(C(F)(F)F)c1)OCCSc1ccc([N+](=O)[O-])c2nonc12 | 7*
COc1ccc(NS(=O)(=O)c2ccc(NC(C)=O)cc2)cc1 | 55
COc1cc(C(=O)Nc2ccccc2N2CCCCC2)cc(OC)c1OC | 58
c1csc(-c2ccnc(SCc3ccc4nonc4c3)n2)c1 | 68
O=C(NOC(=O)c1ccc([N+](=O)[O-])o1)c1ccc(OC(F)F)cc1 | 59
Cc1ccc(S(=O)(=O)N(C)C)cc1 | 56
Cc1ccsc1/C=N\NC(=O)CNC(=O)c1c(F)cccc1Cl | 64
CN1CCN(C(c2ccccc2)c2ccccc2)CC1 | 69
CC(C)NC(=O)N1CCCC(c2nnc(Cc3ccc(F)cc3)o2)C1 (configuration not stated) | 62
N#CC1(C#N)C(C#N)(C#N)C12CCCCC2 | 48
Cc1ccc(-c2csc(NC(=O)c3nc4ccccc4s3)n2)cc1 | 130
O=C(Nc1sc2ccccc2c(=O)c1-c1cccs1)c1ccc([N+](=O)[O-])cc1 | -19*
O=C(Nc1ccc(Cl)cc1)Nc1ccc(-c2nnc3n2CCCCC3)cc1 | 56
COc1ccc(-n2c(SCC(=O)Nc3ccc(F)cc3F)nc3c([nH]c4ccccc43)c2=O)cc1 | 68
O=c1cc(O)cc(/C=C/c2ccc(O)c(O)c2)o1 | 15*
Cc1cc2c3c(c1)c(O)c(-c1ccccc1)c(=O)n3CCC2 | 62
Oc1c(Br)cc(Br)cc1C=Nc1cccc(Cl)c1 | 20*
CC(C)(C)c1ccc(S(=O)(=O)NCc2ccco2)cc1 | 55
O=C(c1ccc(F)cc1)N1CCN(c2ccc3nnc(-c4ccco4)n3n2)CC1 | 63
Cc1nc(-n2nc(-c3ccco3)cc2NC(=O)CSCc2ccccc2)[nH]c(=O)c1C | 35*
SMILES | RMI FANCM FP
O=C(Nc1nc(-c2ccc(Br)cc2)cs1)c1ccc(Oc2ccc(C(=O)Nc3nc(-c4ccc(Br)cc4)cs3)cc2)cc1 | 58
COc1ccc(OC)c2[nH]c(=O)c(CCNC(=S)Nc3ccccc3F)cc12 | 71
N#Cc1c(-c2ccco2)c2c([nH]c1=O)-c1ccccc1CC2 | -59
COc1ccc(F)cc1S(=O)(=O)N1CCN(c2ccc(-c3ccc(F)cc3)nn2)CC1 | 81
Cn1nc2c(c1NC(=O)COc1ccccc1)CCC2 | 63
CCc1c(C)c(C#N)c2nc3ccccc3n2c1N | 66
Cc1ccc(S(=O)(=O)CC(=O)Nc2sc3c(c2C(N)=O)CCN(C(C)C)C3)cc1 | 57
O=C(O)c1ccc(CSc2ccc(Cl)cc2)o1 | 46
COCCN1CCCc2ccc(NS(=O)(=O)c3ccc(OC)cc3C)cc21 | 52
CC(=O)N1CCc2c(sc(NC(=O)c3c(F)cccc3F)c2-c2nc3ccccc3s2)C1 | 90
Cc1c(O)ccc2c(CN3CCCCC3)cc(=O)oc12 | 18*
O=C(CSc1nc(CC(=O)N2CCN(c3ncccn3)CC2)cs1)c1ccccc1 | 63
O=C(CSc1ccc(-c2cccc([N+](=O)[O-])c2)nn1)Nc1nc2ccccc2s1 | 54
COc1ccccc1CCNC(=O)C(=O)Nc1cc(N2CCCS2(=O)=O)ccc1OC | 64
O=C(CCc1csc(NC(=O)c2ccc[nH]c2=O)n1)Nc1ccc(F)c(Cl)c1 | 62
CCC(=O)Nc1ccc(CN2CCN(c3ccccn3)CC2)cc1 | 60
CN(C)c1ccc(/C=C/c2ccccc2)cc1 | 54
CCC1CCCCN1S(=O)(=O)c1ccc(C(=O)Nc2nc(-c3cc4cccc(OC)c4o3)cs2)cc1 (configuration not stated) | 19*
c1ccc2c(c1)nc1n2CCN1 | 65
COC(=O)C1=C(C)Nc2[nH]ncc2C1c1ccccc1 (configuration not stated) | 69
COc1cc(OC)c(OC)cc1/C=N\NC(=O)c1cc(-c2ccco2)[nH]n1 | 53
O=C1NN=CC1CCCN=Cc1cc(Cl)cc(Cl)c1O (configuration not stated) | 24*
O=C(/C=C/c1ccc(-c2cccc(Br)c2)o1)c1ccco1 | 77
Cc1nc(-n2nc(-c3ccco3)cc2NC(=O)COc2ccccc2F)[nH]c(=O)c1C | 41
N#Cc1c(-c2ccc3c(c2)OCO3)cc(-c2ccccc2O)[nH]c1=O | 76

From PubChem BioAssay
